# Compound activity (PubChem BioAssay)
# Pf growth 96h: P. falciparum growth inhibition at 96 hour, primary screen for plastid delayed-death inhibitors | P. falciparum luciferase reporter growth, 96 h | hit rate 6.9% among 320,000 | AID 504834 | Potency, µM (top dose mostly 28.7 µM), inactives show at the highest dose activity change, negative = inhibition, hits mostly inhibitors; note: potency is the fitted concentration of half-maximal effect; % is set by controls: 0 for no effect and ±100 for the full control effect
#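 Parasite growth measured via integrated firefly luciferase reporter in P. falciparum. Infected erythrocytes at 2% hematocrit, 0.05% parasitemia final were treated 96 hours at 37 C under 5% CO2, and luminescence was read.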
# CHX counter: affects cycloheximide protein synthesis inhibition readout, counter-screen; cell reporter, cycloheximide protein synthesis inhibition counterscreen; max response, %; hit rate 12% among 300,000; in the data active = max response mostly above about 13%, no sharp cut-off; inactive = mostly below about 14%; note: read at 38.3 µM for the half of the compounds with a filed dose; 0% is about no effect
# SARS PLpro yeast: SARS-CoV PLP inhibition in yeast. hit rate 0.19% among 330,000. Potency, µM (doses to about 32.9 µM), for the others: top-dose activity, positive = growth rescue, hits mostly activators. AID 485353. S. cerevisiae expressing SARS-CoV PLpro, growth rescue; calls by dose curve; note: potency is the fitted concentration of half-maximal effect; 0% is about no effect; nearly all actives have a fitted effect of over 55% in size
# Pf growth 48h: P. falciparum growth inhibition at 48 hours (one generation); AID 504832; P. falciparum luciferase growth in erythrocytes, 48 h; Potency, µM (titrated, usually from 28.7 µM), inactives show at the highest dose activity change, negative = inhibition, usual class: inhibitors; hit rate 5.9% among 310,000; note: potency is the fitted concentration of half-maximal effect; % is set by controls: 0 for no effect and ±100 for the full control effect
#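 Parasite viability was followed by luminescence of a genomically integrated firefly luciferase. Cultures held 0.1% parasitemia at 2% hematocrit (final), incubated under 5% CO2 at 37 C.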
# AMA1 RON2 block: AMA1-RON2 (P. falciparum) interaction inhibition; Potency, µM (doses to about 58.2 µM), without a hit: at the highest dose activity change, negative = inhibition, most hits filed as inhibitors; hit rate 0.2% among 360,000; AID 720542; AlphaScreen AMA1-biotinylated RON2 peptide binding;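 note: potency is the fitted concentration of half-maximal effect; 0% = vehicle wells and -100% = peptide control; nearly all actives have a fitted effect of over 45% in size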
#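 AMA1 (3D7) with his tag at 25 nM final met compounds first, then biotinylated RON2 peptide at 25 nM; detection used donor plus acceptor beads, 10 µg/mL apiece, read by AlphaScreen after 30 min at room temperature.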
# Shiga toxin inh: Shiga toxin inhibition; inhibition, % at 38.7 µM; hit rate 9.2% among 290,000; Vero cells, Shiga toxin protein synthesis inhibition reporter; AID 2315; in the data active = inhibition mostly above about 28%, no sharp cut-off; inactive = mostly below about 43%; note: 0% is about no effect
# The depositor's hits bear a star; i = inactive; u = inconclusive; x = no result shown; [ ] = another dose, or the depositor's remark. Compounds with a hit are over-represented: about 19% of the library has one in this group of screens. Unless noted, calls come from the whole dose curve; as a rule, active = well fitted curve in the direction sought with a large enough effect; inconclusive = small, poorly fitted or top-dose-only effect, or another doubt; inactive = no such curve, though single readings can be large; an effect the other way counts as inactive or inconclusive.
SMILES,Pf growth 96h,CHX counter,SARS PLpro yeast,Pf growth 48h,AMA1 RON2 block,Shiga toxin inh
COc1ccc(-c2c[n+](CC(=O)N3c4ccccc4Sc4ccccc43)c3n2CCC3)cc1,1.7µM*,1,0%,2.6µM*,-17%,-1
COc1ccc(CN(C#N)c2nc(C)cc(C)n2)cc1,7.4µM*,7,-3%,u,-4%,-3
CCC(=O)NC(=S)Nc1ccc(NC(=O)COc2ccc([N+](=O)[O-])cc2)cc1,9%,-1,0%,-18%[5.75 µM],-3%,10
COCCNC(=O)c1ccc(CN2CCOCC2)cc1,-22%,0,16%,0%,4%,12
CC(=O)Oc1ccccc1C(=O)NC(C)CCc1ccccc1 (stereo not given),u,12,-3%,15µM*,2%,14
CCN(CC)S(=O)(=O)c1ccc(OCC(=O)NC(=O)Cc2ccccc2)c([N+](=O)[O-])c1,u,x,5%,3%,-17%,x
Clc1ccc(-c2noc(COc3ccccc3)n2)cc1,27%,-2,4%,55%,12%,24
O=c1nc(N/N=C/c2c[nH]c3ccccc23)cn[nH]1,0.41µM*,40*,0%,193%,73%,45*
C(#Cc1ccccc1)CN1CCCCC1,37%,15,1%,u,-7%,10
C=C(C)C1CC=C(C)CC1 (stereo not given),14%,x,x,5%,x,x
CC1C(c2ccccc2)N(C)C(c2ccccc2)C(C)C1(O)C#Cc1ccccc1 (stereo not given),-15%,6,-106%,9.3µM*,-9%,-5
CN(C)c1oc(-c2ccccc2F)nc1C#N,u,-4,-30%,51%,-6%,-11
COc1cc(/C=c2\sc3n(c2=O)CCCN=3)ccc1O,42%,25*,-14%,54%,9%,71
CC(OC(=O)C1CCN(c2ccc(C(F)(F)F)cn2)CC1)C(=O)Nc1ccc(S(N)(=O)=O)cc1 (stereo not given),13µM*,13,-3%,u,8%,-4
Cc1cc(-c2csc(NC(=O)c3cccc(S(=O)(=O)N(C)C)c3)n2)c(C)n1-c1ccccc1,12µM*,9,1%,8.3µM*,10%,39*
O=C(c1ccc(N2CCOCC2)cc1)c1cccs1,-10%,31*,-12%,204%,-15%,53*
COC(=O)c1ccc(COc2cc([N+](=O)[O-])cc3cccnc23)o1,3%,-3,1%,20%,0%,15
CN1CC=C2C(C#N)=C(N)C(C#N)(C#N)[C@H](c3cccs3)[C@H]2C1,-25%,-3,-11%,-10%,-2%,4
COc1ccc(CCNS(=O)(=O)c2ccc(Br)cc2)cc1,-27%,-1,-8%,-8%,-2%,10
COc1ccccc1N1CCN(C(=O)c2ccc3c(=O)n4c(nc3c2)CCCCC4)CC1,u,x,7%,u,-7%,x
COc1ccc(O)c(/C=N/NC(=S)NCCc2ccccc2)c1,u,3,-1%,2.6µM*,52%,18
CN1CCN(C(=O)C(C(=O)c2ccc(F)cc2)n2ccccc2=O)CC1 (stereo not given),2.3µM*,-4,-2%,11%,19%,17
Cc1ccc2nc3c(c(Nc4ccccc4)c2c1)CCC3,9.3µM*,-2,-1%,u,-11%,-7
c1ccc2c(c1)cnc1ccccc12,u,24*,-1%,49%,2%,29
CN1CCN(c2nc3c(c(=O)n(C)c(=O)n3C)n2Cc2ccc(Cl)cc2)CC1,0.12µM*,-2,1%,-29%,0%,x
SMILES,Pf growth 96h,CHX counter,SARS PLpro yeast,Pf growth 48h,AMA1 RON2 block,Shiga toxin inh
CC(C)Cc1csc(NC(=O)c2ccc(Br)cc2)c1C(=O)O,59%,-2,-5%,48%,3%,8
C=CCn1c(SCC(=O)Nc2ccc(F)cc2F)nc2c([nH]c3ccccc32)c1=O,9%,-3,2%,3%,4%,-2
C/C(=N/NC(=O)c1ccncc1)c1ccc(NC(=O)c2ccccc2)cc1,u,9,-2%,42%,29%,22
CS(=O)(=O)N(Cc1ccccc1)c1ccc(C(=O)Nc2ccccc2Sc2ccccc2)cc1,15µM*,0,7%,12µM*,17%,6
Cc1nn(C)c(Cl)c1/C=N/OC(=O)c1ccccc1,26%,16*,-2%,-1%,18%,-1
O=C(NC(=O)N1CCCCC1)c1ccccc1,1%,14*,0%,0%,2%,20
Cc1ccc(C(=O)COc2ccccc2-c2ccccc2)cc1C,u,-2,-15%,u,8%,23
Cc1cc(-n2c(C)cc(C(=O)COc3cc(F)ccc3[N+](=O)[O-])c2C)no1,u,x,5%,9.3µM*,-5%,x
CC(=O)c1ccc(OCc2cc(C(=O)N(C)Cc3ncc(C)[nH]3)no2)cc1,u,3,u,0%,0%,-6
CCOC(=O)[C@]12CCCC=C1N(Cc1ccccc1)C(=O)[C@H](CC(=O)NCC1CCCCC1)C2,x,x,x,x,3%,x
COc1cccc(/C=C/C(=O)c2c(O)cc(C)oc2=O)c1O,-12%,23,7%,x,16%,97
O=C(NCC1COc2ccccc2O1)c1ccc(NC(=O)C(c2ccccc2)c2ccccc2)cc1 (stereo not given),u,-5,7%,9.3µM*,0%,-6
Cc1cc2ccccn2c1C(=O)c1cccc([N+](=O)[O-])c1,16%,-2,-1%,-3%,-24%,14
COc1ccc(NC(=O)Nc2cccc(OC)c2)cc1,x,x,x,x,15%,x
CC1=NNC(=O)C1CC(=O)N/N=C/C(Br)=C/c1ccccc1 (stereo not given),28%,7,-9%,15%,10%,8
CC1(C)CC(=O)C(C(C2=C(O)CC(C)(C)CC2=O)c2ccc(O)c([N+](=O)[O-])c2)=C(O)C1,-29%,-2,10%,-16%,7%,-20
N#C/C(C(=O)c1ccccc1)=C1/SC=C(N)N1c1ccccc1,x,39*,0%,u,x,122*
O=C(Nc1ccccc1NC(=O)c1ccccc1Cl)c1ccccc1Cl,15µM*,-1,3%,u,-2%,6
CC(/C=C/c1ccccc1)=N/NC(=O)c1nc2nc(C)cc(C)n2n1,58%,1,-4%,29%,0%,29
O=C(c1ccccc1)c1c(-c2ccccc2)[nH]n(-c2ccccc2)c(=O)c1=O,x,x,x,x,8%,x
